In publication PMC12820563, “FoxP3 forms a head-to-head dimer in vivo and stabilizes its multimerization on adjacent microsatellites” one finds binding signal data, which are given here for 40 sequences.

In all, about 16,000 sequences were measured (“rpm ratio (pull-down/input)”: median about 0.94, highest 2% from about 1.7 on). What follows is part of a selection rich in the highest values, with near analogues and random picks from the rest.

The assay concerns the target T1, MBP-FoxP1dN (Mus musculus, UniProt P58462 326-579).
T1 sequence: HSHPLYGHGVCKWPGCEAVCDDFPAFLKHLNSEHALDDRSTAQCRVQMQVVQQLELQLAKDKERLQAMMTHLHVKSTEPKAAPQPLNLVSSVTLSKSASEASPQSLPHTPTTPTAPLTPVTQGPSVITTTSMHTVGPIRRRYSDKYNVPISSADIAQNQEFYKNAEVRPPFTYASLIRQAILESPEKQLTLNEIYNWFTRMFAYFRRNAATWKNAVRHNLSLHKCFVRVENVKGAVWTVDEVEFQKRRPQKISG
Nature of the assay: PD-seq (MBP pull-down with sequencing); 20 mM Tris-HCl pH 7.5, 100 mM NaCl, 1.5 mM MgCl2, 0.4 uM protein, 0.1 uM dsDNA library, 30 min, room temperature, amylose pull-down; high values mean tight binding. Particulars: protein: recombinant; tags: His6-MBP; chain copies: 2; dsDNA, one strand shown. The method, boiled down: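 The N-terminus-lacking fragment of mouse FoxP3 or FoxP1 carried a His6-MBP tag and was expressed in E. coli. At 0.4 µM it was incubated with 0.1 µM Klenow-filled degenerate double-stranded DNA library for 30 min at room temperature in Tris pH 7.5 buffer with NaCl and MgCl2, and complexes were caught on amylose resin, washed three times, released with proteinase K, PCR-barcoded and Illumina-sequenced. Binding is reads-per-million enrichment of pull-down over input with replicates pooled.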
Regarding “GATGATTGTTCTCCCAGCTGATGAATTCTGTACCTCGAGTAAACAAATTTTCCTAATCTTTCTGTTCAAGCGCCATCTAC”, the binding signal is 0.846 RPM ratio (pull-down/input).
In the case of “GATGATTGTTCTCCCAGCTGATGAATTGTTGTCGTCGAGTAAACAAATTTTCCTAATCTTTCTGTTCAAGCGCCATCTAC”, the binding signal was 2.33 RPM ratio (pull-down/input).
Then “GATGATTGTTCTCCCAGCTGATGAATTGTTTGCTTCGAGTAAACAAATTTTCCTAATCTTTCTGTTCAAGCGCCATCTAC”, with 2.2 RPM ratio (pull-down/input); and “GATGATTGTTCTCCCAGCTGATGAATTCATCTTATCGAGTAAACAAATTTTCCTAATCTTTCTGTTCAAGCGCCATCTAC”, with 0.961 RPM ratio (pull-down/input).
As for “GATGATTGTTCTCCCAGCTGATGAATTCTCAACCTCGAGTAAACAAATTTTCCTAATCTTTCTGTTCAAGCGCCATCTAC”, the figure is 0.795 RPM ratio (pull-down/input); as for “GATGATTGTTCTCCCAGCTGATGAATTTGTATTATCGAGTAAACAAATTTTCCTAATCTTTCTGTTCAAGCGCCATCTAC”, 2.13 RPM ratio (pull-down/input); as for “GATGATTGTTCTCCCAGCTGATGAATTGTTTACTTCGAGTAAACAAATTTTCCTAATCTTTCTGTTCAAGCGCCATCTAC”, 2.82 RPM ratio (pull-down/input).
Then “GATGATTGTTCTCCCAGCTGATGAATTTCCCCATTCGAGTAAACAAATTTTCCTAATCTTTCTGTTCAAGCGCCATCTAC”, with 0.898 RPM ratio (pull-down/input); and “GATGATTGTTCTCCCAGCTGATGAATTTTTATTCTCGAGTAAACAAATTTTCCTAATCTTTCTGTTCAAGCGCCATCTAC”, with 1.06 RPM ratio (pull-down/input).
Turning to “GATGATTGTTCTCCCAGCTGATGAATTGTTTTGATCGAGTAAACAAATTTTCCTAATCTTTCTGTTCAAGCGCCATCTAC”, the binding signal was 2.01 RPM ratio (pull-down/input).
As for “GATGATTGTTCTCCCAGCTGATGAATTTTCTGTATCGAGTAAACAAATTTTCCTAATCTTTCTGTTCAAGCGCCATCTAC”, the figure is 1.08 RPM ratio (pull-down/input).
As for “GATGATTGTTCTCCCAGCTGATGAATTCTTGTATTCGAGTAAACAAATTTTCCTAATCTTTCTGTTCAAGCGCCATCTAC”, the figure is 1.72 RPM ratio (pull-down/input); as for “GATGATTGTTCTCCCAGCTGATGAATTTGTTGATTCGAGTAAACAAATTTTCCTAATCTTTCTGTTCAAGCGCCATCTAC”, 2.39 RPM ratio (pull-down/input).
Then “GATGATTGTTCTCCCAGCTGATGAATTTATTGACTCGAGTAAACAAATTTTCCTAATCTTTCTGTTCAAGCGCCATCTAC”, with 1.85 RPM ratio (pull-down/input).
“GATGATTGTTCTCCCAGCTGATGAATTCGTGTATTCGAGTAAACAAATTTTCCTAATCTTTCTGTTCAAGCGCCATCTAC”: the binding signal was 1.35 RPM ratio (pull-down/input).
As for “GATGATTGTTCTCCCAGCTGATGAATTTCCTATTTCGAGTAAACAAATTTTCCTAATCTTTCTGTTCAAGCGCCATCTAC”, the figure is 0.887 RPM ratio (pull-down/input); as for “GATGATTGTTCTCCCAGCTGATGAATTTTCTAGCTCGAGTAAACAAATTTTCCTAATCTTTCTGTTCAAGCGCCATCTAC”, 0.887 RPM ratio (pull-down/input); as for “GATGATTGTTCTCCCAGCTGATGAATTTGACGTATCGAGTAAACAAATTTTCCTAATCTTTCTGTTCAAGCGCCATCTAC”, 0.962 RPM ratio (pull-down/input).
As to “GATGATTGTTCTCCCAGCTGATGAATTGAACTTTTCGAGTAAACAAATTTTCCTAATCTTTCTGTTCAAGCGCCATCTAC”, the binding signal is 0.887 RPM ratio (pull-down/input).
Take “GATGATTGTTCTCCCAGCTGATGAATTTGGTATGTCGAGTAAACAAATTTTCCTAATCTTTCTGTTCAAGCGCCATCTAC”: the binding signal is 0.971 RPM ratio (pull-down/input).
Then “GATGATTGTTCTCCCAGCTGATGAATTTTTATTTTCGAGTAAACAAATTTTCCTAATCTTTCTGTTCAAGCGCCATCTAC”, with 2.75 RPM ratio (pull-down/input); and “GATGATTGTTCTCCCAGCTGATGAATTTATGTTTTCGAGTAAACAAATTTTCCTAATCTTTCTGTTCAAGCGCCATCTAC”, with 2.76 RPM ratio (pull-down/input); and “GATGATTGTTCTCCCAGCTGATGAATTTACTTTATCGAGTAAACAAATTTTCCTAATCTTTCTGTTCAAGCGCCATCTAC”, with 1.46 RPM ratio (pull-down/input).
As for “GATGATTGTTCTCCCAGCTGATGAATTTGGTTGTTCGAGTAAACAAATTTTCCTAATCTTTCTGTTCAAGCGCCATCTAC”, the figure is 1.29 RPM ratio (pull-down/input); as for “GATGATTGTTCTCCCAGCTGATGAATTAATTATATCGAGTAAACAAATTTTCCTAATCTTTCTGTTCAAGCGCCATCTAC”, 1.11 RPM ratio (pull-down/input); as for “GATGATTGTTCTCCCAGCTGATGAATTACCAAAATCGAGTAAACAAATTTTCCTAATCTTTCTGTTCAAGCGCCATCTAC”, 1.3 RPM ratio (pull-down/input).
For the sequence “GATGATTGTTCTCCCAGCTGATGAATTACCGTGCTCGAGTAAACAAATTTTCCTAATCTTTCTGTTCAAGCGCCATCTAC”, the binding signal was 0.964 RPM ratio (pull-down/input).
As for “GATGATTGTTCTCCCAGCTGATGAATTATTTTTATCGAGTAAACAAATTTTCCTAATCTTTCTGTTCAAGCGCCATCTAC”, the figure is 1.4 RPM ratio (pull-down/input); as for “GATGATTGTTCTCCCAGCTGATGAATTGCTTTGTTCGAGTAAACAAATTTTCCTAATCTTTCTGTTCAAGCGCCATCTAC”, 1.11 RPM ratio (pull-down/input).
Then “GATGATTGTTCTCCCAGCTGATGAATTACAGTGTTCGAGTAAACAAATTTTCCTAATCTTTCTGTTCAAGCGCCATCTAC”, with 1.16 RPM ratio (pull-down/input).
Then “GATGATTGTTCTCCCAGCTGATGAATTCCGACACTCGAGTAAACAAATTTTCCTAATCTTTCTGTTCAAGCGCCATCTAC”, with 0.88 RPM ratio (pull-down/input); and “GATGATTGTTCTCCCAGCTGATGAATTATGATATTCGAGTAAACAAATTTTCCTAATCTTTCTGTTCAAGCGCCATCTAC”, with 1.24 RPM ratio (pull-down/input).
In the case of “GATGATTGTTCTCCCAGCTGATGAATTTGGTTTATCGAGTAAACAAATTTTCCTAATCTTTCTGTTCAAGCGCCATCTAC”, the binding signal was 1.32 RPM ratio (pull-down/input).
Then “GATGATTGTTCTCCCAGCTGATGAATTAGACGTATCGAGTAAACAAATTTTCCTAATCTTTCTGTTCAAGCGCCATCTAC”, with 1.02 RPM ratio (pull-down/input); and “GATGATTGTTCTCCCAGCTGATGAATTCAGGTTGTCGAGTAAACAAATTTTCCTAATCTTTCTGTTCAAGCGCCATCTAC”, with 1 RPM ratio (pull-down/input).
As for “GATGATTGTTCTCCCAGCTGATGAATTTAATTTGTCGAGTAAACAAATTTTCCTAATCTTTCTGTTCAAGCGCCATCTAC”, the figure is 1.25 RPM ratio (pull-down/input); as for “GATGATTGTTCTCCCAGCTGATGAATTCGGTAAATCGAGTAAACAAATTTTCCTAATCTTTCTGTTCAAGCGCCATCTAC”, 1.22 RPM ratio (pull-down/input).
For “GATGATTGTTCTCCCAGCTGATGAATTCCGCCGATCGAGTAAACAAATTTTCCTAATCTTTCTGTTCAAGCGCCATCTAC”, the binding signal is 0.721 RPM ratio (pull-down/input).
As for “GATGATTGTTCTCCCAGCTGATGAATTTATGATGTCGAGTAAACAAATTTTCCTAATCTTTCTGTTCAAGCGCCATCTAC”, the figure is 1.51 RPM ratio (pull-down/input); as for “GATGATTGTTCTCCCAGCTGATGAATTTTTTATCTCGAGTAAACAAATTTTCCTAATCTTTCTGTTCAAGCGCCATCTAC”, 0.997 RPM ratio (pull-down/input).
